HPGD block: inhibitors of human 15-hydroxyprostaglandin dehydrogenase (HPGD); P15428; purified HPGD, NADH fluorescence kinetic, PGE2 substrate; Potency, µM, inactives show at the top dose activity change, negative = inhibition, most hits filed as inhibitors; actives 4.3% (n = 150,000); AID 894; further: potency means the concentration at half of the fitted maximal effect
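20 nM HPGD preincubated 15 min at room temperature with compound in 50 mM Tris-HCl pH 8, 0.01% Tween 20. Started with 1 mM NAD+ and 30 uM prostaglandin E2; NADH fluorescence (360/450 nm) read 5 times over 30-s intervals, last minus first.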
ALDH1A1 inh: blocks purified human ALDH1A1 activity | Purified ALDH1A1, NADH fluorescence, propionaldehyde substrate | Potency, µM (titrated, usually from 75.3 µM), inactives show at the top dose activity, negative = inhibition, usual class: inhibitors | actives 7.3% (n = 220,000) | AID 1030;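 further: potency means the concentration at half of the fitted maximal effect; plate controls were no enzyme wells and a reference inhibitor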
IMPase inh: IMPase inhibition in cells | P97697 | CHO-M1 cells, IP1 accumulation, HTRF TR-FRET ratio | inhibition (IP1 accumulation), % at 46.1 µM | 120,000 tested, under 10 active; active means well fitted curve in the direction sought with a large enough effect in the signal ratio, not every such curve was filed as active; inconclusive means small, poorly fitted or top-dose-only effect, or a change in a side signal; inactive means no such curve, though single readings can be large or run the other way; the % refers to the signal ratio;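 further: cells stimulated with carbachol in lithium chloride buffer; plate controls were DMSO basal wells for no effect and reference inhibitor wells for full effect; higher means more IMPase inhibition seen as more IP1 and lower FRET ratio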
Target sequence (P97697 whole entry, looked up): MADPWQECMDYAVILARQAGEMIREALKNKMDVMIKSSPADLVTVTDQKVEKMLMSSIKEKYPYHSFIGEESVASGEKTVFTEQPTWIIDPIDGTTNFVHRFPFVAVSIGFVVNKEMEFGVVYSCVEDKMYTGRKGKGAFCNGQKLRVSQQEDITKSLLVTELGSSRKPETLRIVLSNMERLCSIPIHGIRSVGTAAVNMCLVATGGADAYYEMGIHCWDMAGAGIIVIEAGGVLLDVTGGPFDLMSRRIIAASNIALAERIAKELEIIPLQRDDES
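Cellular IMPase inhibition is scored as a rise in cytosolic IP1, detected by competitive TR-FRET between d2-labelled IP1 and a europium anti-IP1 antibody. M1-expressing CHO cells were stimulated with carbachol for 30 min at 37C, with lithium (50 mM LiCl) present in the buffer.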
* marks the source's active call; other numbers are inactive results; ? = inconclusive; . = not tested or not shown; [ ] = remark or other dose. Hits are enriched below; roughly 9% of the tested compounds scored in any of these assays. Unless noted, the call rests on the fitted dose curve; in most records, active means well fitted inhibition curve with a large enough effect (not every such curve was filed as active); inconclusive means small, poorly fitted or top-dose-only effect, or another doubt; inactive means no such curve, though single readings can be large or run the other way. Unless noted, on the % scale 0 is the no-effect control and ±100 the full control effect.

SMILES	HPGD block	ALDH1A1 inh	IMPase inh
O=C(Nc1nccs1)c1ccc(Br)o1	25.1µM*	?	-4.1
COc1ccc(N(CC2CO2)S(=O)(=O)c2ccccc2)cc1 (centres undefined)	.	6.8%	.
O=C(O)/C=C/C(=O)Nc1ccccc1-c1ccccc1	28.2µM*	?	2.8
COc1ccc(OCc2nnc(SCC(=O)N3CCOCC3)o2)cc1	.	-4.9%	.
COc1ccc(-c2cc(C(F)(F)F)n3nc(C(=O)Nc4sc5c(c4C(=O)OC(C)C)CCC(C)C5)cc3n2)cc1 (centres undefined)	.	.	-8.6
CC(/C=C/c1ccco1)=N\NC(=O)COc1ccc(C)c(C)c1	.	3.55µM*	.
COc1ccc(NC(=O)CCN2CCN(S(=O)(=O)c3cc(Cl)ccc3Cl)CC2)cc1	-10.8%	-1.4%	-2.4
Cc1c(Cl)cccc1NC(=S)Nn1cnnc1	.	12.6µM*	.
CC1(C)CC(=O)C2=C(C1)c1c(ccc3ccccc13)NC2c1cc([N+](=O)[O-])cc([N+](=O)[O-])c1O (centres undefined)	.	11.2µM*	.
COc1ccccc1Oc1nc([N+](=O)[O-])nn1CC(N)=O	.	7.4%	.
CCOc1cc(C2Nc3cccc4cccc(c34)N2)ccc1O	-25.9%	20µM*	1.0
COc1cccc(OC)c1C(=O)Nc1cccnc1	.	3.4%	.
CC[n+]1c(/C=C/C=C/N(C(C)=O)c2ccccc2)sc2ccccc21	-26.4%	3.55µM*	1.7
COc1ccc(C2C(C(=O)Nc3cccnc3)=C(C)Nc3nc(-c4ccc(OC)c(OC)c4)nn32)cc1 (centres undefined)	.	.	4.2
c1ccc2sc(SN3CCOCC3)nc2c1	14.1µM*	3.98µM*	-5.6
COC(=O)c1c(NC(=O)Nc2ccc(Cl)cc2)sc(C)c1C	-22.4%	-16.2%	-17.8
S=C(c1ccc(-c2ccc(Cl)cc2Cl)o1)N1CCCCC1	?	14.1µM*	1.4
CC(CC1C(C#N)=C(N)SC(N)=C1C#N)c1ccccc1 (centres undefined)	14.1µM*	10µM*	2.6
O=S(=O)(c1cccc(C(F)(F)F)c1)N1CCN(C(=S)NCc2ccco2)CC1	-8.0%	-3.6%	.
Cc1cccc(NS(=O)(=O)c2cc(C(=O)O)ccc2Cl)c1	-7.8%	-2.8%	.
COc1ccc(OCc2nc3c4c(-c5ccc(OC)cc5)c(-c5ccc(OC)cc5)oc4ncn3n2)cc1	.	.	0.6
COc1ccc(NC(=O)c2c(NC(=O)COc3ccccc3)sc3c2CCCCC3)cc1	.	.	-3.5
CCc1sc(-c2c(C#N)c(N)nc3c2CCCCCC3)cc1[N+](=O)[O-]	-14.6%	3.0%	4.0
CC(NC(=O)c1ccc(N(C)C)cc1)c1ccc(F)cc1 (centres undefined)	.	1.5%	.
COc1cc2cc(CN(Cc3nnnn3C3CCCC3)C3CCCC3)c(=O)[nH]c2cc1OC	-13.8%	-3.1%	-7.8
SMILES	HPGD block	ALDH1A1 inh	IMPase inh
COCCn1c(=O)cnc2cnc(N(C)C)nc21	.	-1.7%	.
O=C(O)CCC(=O)NNC(=O)c1cccc(Br)c1	1.3%	3.2%	.
COc1cc(S(=O)(=O)Nc2ccccn2)ccc1F	-18.8%	?	9.3
COc1cc(/C=C2\SC(=Nc3ccccc3)N(Cc3ccco3)C2=O)ccc1OC(C)C(=O)O (centres undefined)	-27.4%	-3.7%	.
C=CCn1c(-c2ccc(OC)c(OC)c2)n[nH]c1=S	-2.9%	-1.9%	6.9
COCCNC(=O)c1ccc(Cn2c(=S)[nH]c3cc4c(cc3c2=O)OCO4)cc1	12.6µM*	-0.8%	1.3
COc1ccc(C(=O)c2c[nH]c3ccccc23)cc1	-6.6%	-11.4%	13.9
CC(C)C[C@@H](CC(=O)N[C@H](CC(=O)N[C@@H]1CCCC[C@H]1C(=O)N[C@H](CC(=O)N[C@@H](CCC(=O)O)CC(=O)O)CC(C)C)C(C)C)NC(=O)[C@@H]1CCCC[C@H]1N	-2.9%	?	.
O=C1C=C(Nc2ccc(O)cc2)C(=O)c2ccccc21	.	-8.0%	.
CCN1C(=O)c2cccc3c(S(=O)(=O)NCc4cccnc4)ccc1c23	-25.3%	?	-15.0
O=c1c(O)c(-c2ccc(O)c(O)c2)oc2c(OC3OC(CO)C(O)C(O)C3O)c(O)cc(O)c12 (centres undefined)	28.2µM*	?	.
CC(C)C(NC(=O)CSc1ccc(Cl)cc1)C(C)C	12.6µM*	-1.1%	2.3
N#CC1=C(SCC(=O)NCc2ccccc2)NC(=O)CC1c1ccco1 (centres undefined)	-9.8%	8.91µM*	2.5[1.84 µM]
CC(=O)O[C@@H]1C(CO[Si](C)(C)C(C)(C)C)=C(Br)C(=O)[C@@H]2O[C@]12C	?	-10.9%	.
COCCCn1c(SCC(=O)Nc2cccc(C(=O)OC)c2)nnc1-c1ccncc1	.	11.7%	4.5
COc1cc(/C=C2\SC(=Nc3c(C)n(C)n(-c4ccccc4)c3=O)NC2=O)ccc1O	14.1µM*	-5.3%	.
